# Assay outcomes from PubChem BioAssay.
# An excerpt weighted towards active compounds, which were near 19% of everything screened.
# DT40 TDP1 no CPT = qHTS for Inhibitors of human tyrosyl-DNA phosphodiesterase 1 (TDP1): qHTS in cells in absence of CPT. Potency, µM (series often up to 46.2 µM), for inactives: top-dose activity change, negative = growth inhibition, hits mostly inhibitors. hit rate 15% among 420,000. DT40 Tdp1-/- hTDP1 cells, no CPT, ATP luminescence, 48 h; further: nearly all actives have a fitted effect of over 55% in size
#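 Chicken DT40 Tdp1-/- cells stably complemented with human TDP1 were seeded at 400 cells/well with DMSO in place of 20 nM camptothecin. After compound pinning, cells grew at least 48 hr at 37 °C; viability read by CellTiter-Glo luminescence.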
# KB-V1 cytotox = qHTS assay for MDR1-selective chemotherapeutics: Primary screen using the drug-selected MDR subline cells KB-V1. KB-V1 MDR cells viability, CellTiter-Glo, 72 h. Potency, µM (doses to about 46.1 µM), usual class: cytotoxic. hit rate 3.4% among 400,000. AID 1347076, 2019; further: nearly all actives have a fitted effect of over 60% in size
#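 Compound-treated KB-V1 multidrug-resistant cells, 72 h, 37 degrees C; viability by CellTiter-Glo. Fitted qHTS curves give the values.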
# HT1080NT lethal = qHTS for induction of synthetic lethality in tumor cells producing 2HG: qHTS for the HT-1080-NT fibrosarcoma cell line. Potency, µM (series often up to 46.1 µM), inactives show top-dose activity, negative = less viability, hits mostly cytotoxic. HT-1080-NT fibrosarcoma viability, CellTiter-Glo ATP luminescence, 48 h. hit rate 1.6% among 360,000;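 further: NT is the 2HG producing partner of a matched IDH1 knockdown line; 0% = DMSO-treated cells and -100% = media-only wells without cells; nearly all actives have a fitted effect of over 55% in size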
#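 HT-1080-NT fibrosarcoma cells (2HG-overproducing), 750 cells/well in RPMI with 5% FBS, dosed after 2 h and incubated 48 h at 37C. CellTiter-Glo luminescence normalized to DMSO and no-cell wells; concentration-response curves fitted and classed.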
# KB-3-1 cytotox = qHTS assay for MDR1-selective chemotherapeutics: Primary screen using the parental adenocarcinoma cell KB-3-1. hit rate 1.4% among 400,000. KB-3-1 viability, CellTiter-Glo ATP luminescence, 72 h. AID 1347075, 2019. Potency, µM (top dose mostly 46.1 µM), actives largely listed as cytotoxic; further: nearly all actives have a fitted effect of over 60% in size
#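 Using CellTiter-Glo luminescence, growth of non-resistant KB-3-1 adenocarcinoma cells is assessed 72 h after pin-tool compound addition at 37 °C. Normalized responses across the concentration series yield fitted curves.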
# HT1080 IDH1KD tx = qHTS for induction of synthetic lethality in tumor cells producing 2HG: qHTS for the HT-1080-IDH1KD cell line | hit rate 2% among 360,000 | AID 686971, 2013 | Potency, µM (doses to about 46.1 µM), for inactives: top-dose activity, negative = toxicity, most hits filed as cytotoxic | HT-1080 IDH1 knockdown viability, ATP luminescence, 48 h;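 further: 0% = DMSO wells and -100% = cell-free medium wells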
#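 HT-1080-IDH1KD cells (IDH1 knocked down), 750/well in RPMI with 5% FBS, treated with compound 48 h at 37 degrees C. Viability by CellTiter-Glo luminescence, normalised to DMSO and no-cell wells; concentration-response curves classed.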
# DT40 TDP1 CPT = qHTS for Inhibitors of human tyrosyl-DNA phosphodiesterase 1 (TDP1): qHTS in cells in presence of CPT. chicken DT40 Tdp1-/-;hTDP1 cells + 20 nM CPT, ATP luminescence, 48 h. Potency, µM (series often up to 46.2 µM), for the others: at the highest dose activity change, negative = growth inhibition, usual class: inhibitors. hit rate 12% among 420,000. AID 686979, 2013; further: nearly all actives have a fitted effect of over 55% in size
#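 Chicken DT40 Tdp1-/- cells complemented with human TDP1, 400 cells/well, exposed to compounds plus 20 nM camptothecin for at least 48 h at 37 C; viability read as ATP content by CellTiter-Glo luminescence.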
# * = called active by the depositor; i = inactive; ? = inconclusive; / = no result given; ! = not confirmed by another sample; [ ] = another dose, or the depositor's remark. The call rests on the fitted dose curve; in most records, active means well fitted curve in the direction sought with a large enough effect; inconclusive means small, poorly fitted or top-dose-only effect, or another doubt; inactive means no such curve, though single readings can be large; an effect the other way counts as inactive or inconclusive. Unless noted, on the % scale 0 is the no-effect control and ±100 the full control effect; potency means the concentration at half of the fitted maximal effect.
SMILES,DT40 TDP1 no CPT,KB-V1 cytotox,HT1080NT lethal,KB-3-1 cytotox,HT1080 IDH1KD tx,DT40 TDP1 CPT
CC(Sc1nnc2c(n1)[nH]c1ccccc12)C(=O)NC1CCCCC1 (centres undefined),21µM*,?,-21%,i,?,23µM*
CN1CCN(c2ncnc3ccc(-c4ccoc4)cc23)CC1,23µM*,/,/,/,/,12µM*
CC1CCCN(S(=O)(=O)c2cc3c4c(c2)CC(=O)N4CCC3)C1 (centres undefined),-25%,i,/,i,/,-24%
Cc1ccc(S(=O)(=O)N2CCCCC2)cc1NC(=O)COC(=O)CNC(=O)c1cc(Cl)cc([N+](=O)[O-])c1,-4%,i,21%,i,17%,-19%
COc1ccc(-c2csc(C(C)(O)c3cccnc3)n2)cc1 (centres undefined),21µM*,i,?,i,?,16µM*
CCn1c(C)nc2cc(C(=O)OC(C(F)(F)C(F)F)C(F)(F)C(F)F)ccc21,18µM*,?,3%,i,10%,?
CC1=CCC(C(=O)O)(C(=O)N/N=C/c2cccs2)C(c2ccc([N+](=O)[O-])cc2)C1 (centres undefined),6%,i,1%,i,-13%,-10%
O=C(Nc1ccc(Oc2cccnc2)nc1)c1ccc(C(F)(F)F)cc1,15µM*,?,-17%,i,?,?
Cc1c(C(=O)NCc2ccc3c(c2)OCO3)sc2nc(-c3ccc(F)cc3)cn12,16µM*,i,0%,i,2%,?
NNc1nnnc2c1sc1nc(N3CCOCC3)c3c(c12)CCCC3,?,i,-4%,i,6%,?
CC1(C(=O)NCc2cccc3ccccc23)CCN1C(=O)C1(c2ccccc2)CC1 (centres undefined),?,i,20%,i,16%,?
CCc1ccc(CN(Cc2ccco2)c2cnc(S(C)(=O)=O)nc2C(=O)Nc2cccc(C)c2)cc1,21µM*,i,/,i,/,13µM*
CCCn1c(N)c(C(=O)CSc2nnc(-c3ccco3)n2Cc2ccccc2)c(=O)[nH]c1=O,?,i,-8%,?,-4%,-2%
CCN(CC)C(=O)c1cccc(-c2csc(C(C)(NC(C)=O)c3ccccc3)n2)c1 (centres undefined),?,i,2%,i,0%,?
Cc1ccc2nc(-c3cccc(NC(=O)c4ccc5c(c4)OCCO5)c3)oc2c1,?,i,4%,?,5%,-16%
COC(=O)c1c(-c2ccc(Cl)cc2)noc1N1CCN(c2ccc(F)cc2)CC1,21µM*,i,/,i,/,21µM*
CN1CCN(C2CCN(Cc3ccc(O)c4ncccc34)CC2)CC1,/,i,/,i,/,/
CCN1CCN(CC(=O)N2CCCC(C(=O)c3ccc(Oc4ccccc4)cc3)C2)CC1 (centres undefined),?,i,-22%,i,-23%,?
CN(C(=O)COC(=O)/C=C/c1cccs1)c1c(N)n(Cc2ccccc2)c(=O)[nH]c1=O,-9%,i,2%,i,0%,12%
COC(=O)c1ccc(C2C(C#N)=C(N)Oc3cc(N)ccc32)cc1 (centres undefined),-3%,i,-18%,i,-10%,0.92µM*
CCc1ccc(OCC(=O)NNC(=O)c2cnccn2)c(Br)c1,8.2µM*,i,?,?,?,5.8µM*
Cc1cc(C)cc(-n2c(C)nc3cc(C(=O)NCc4ccccc4Cl)ccc32)c1,?,i,/,?,/,2%
COc1ccc(Cn2ccc3nc(C)c(C(=O)Nc4ccc(OC)cc4OC)cc3c2=O)cc1,?,i,/,i,/,-14%
COc1cccc(N(CC(=O)NCC2CCCO2)C(=O)CCC(=O)Nc2nccs2)c1 (centres undefined),-4%,i,2%,i,10%,5%
CCOc1ccc(-c2[nH]ncc2-c2ccc(Cl)cc2)c(O)c1,?,i,-14%,i,0%,16µM*
SMILES,DT40 TDP1 no CPT,KB-V1 cytotox,HT1080NT lethal,KB-3-1 cytotox,HT1080 IDH1KD tx,DT40 TDP1 CPT
NS(=O)(=O)c1cccc(NC(=O)CN2CCc3ccccc32)c1,-2%,i,-16%,i,-7%,?
COc1ccccc1-c1noc(-c2ccc(N3CCN(C)CC3)c([N+](=O)[O-])c2)n1,?,i,/,i,/,?
COc1ccc(OC)c(NC(=O)Cn2c(=O)oc3cc(S(=O)(=O)NCc4ccccc4)ccc32)c1,15µM*,i,/,i,/,?
CCOC(=O)N1CCN(c2ncnc3c2[nH]c2ccc(OC)cc23)CC1,23µM*,15µM*,-8%,i,-20%,?
NS(=O)(=O)c1ccc(NC(=S)Nc2nn(Cc3ccc(Cl)cc3Cl)cc2Cl)cc1,?,i,-3%,i,-12%,?
CCOC(=O)C1(Cc2cccc(OC)c2)CCCN(Cc2nccn2CC)C1 (centres undefined),13µM*,i,-7%,i,-18%,15µM*
Cc1cc(C)cc(N(C(=O)c2csnn2)C(C(=O)NC2CCCC2)c2ccccn2)c1 (centres undefined),-6%,i,-4%,i,-2%,4%
COc1ccc(OC)c(NC(=O)CC2Oc3ccccc3NC2=O)c1 (centres undefined),-28%,i,7%,i,6%,-3%
Cc1cc(N2CCC(C)CC2)nc(-n2nc(C)cc2C)n1,2.6µM*,?,-1%,i,-5%[9.24 µM],2.6µM*
COCCNc1c2c(c(C#N)c3nc4ccccc4n13)CCCC2,21µM*,?,-14%,i,-17%,26µM*
O=C(NCCCN1CCOCC1)C(=O)NCc1ccccc1Cl,-4%,i,13%,i,15%,-5%
CNc1ccc2ncc(-c3ccccc3NC(C)=O)n2n1,-7%,i,22%,i,15%,-14%
CC(C)(C)OC(=O)NCCCCCNC(=O)c1nc[nH]c1C(=O)NCCCCCNC(=O)OC(C)(C)C,10µM*,?,-25%,?,-14%,12µM*
CCCOC(=O)/C(=C\C=C\c1ccco1)NC(=O)c1ccccc1,21µM*,i,-3%,i,-17%,13µM*
